From the supplement of paper PMC6992640

Tested on: UCD52 (cells of a triple-negative basal-like breast cancer xenograft)
Assay: cell viability of combination (% of vehicle); higher = less cytotoxic
Details: 1 µM; 72 h; partner dose: 10 nM
Method: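 PDX cells were treated for 72 h with each drug at 1 µM plus afatinib (10 nM; 1 µM for WHIM30). Luciferase viability is expressed as percent of vehicle.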

| SMILES | cell viability of combination |
| --- | --- |
| CC(CCC(=O)O)C1CCC2C3CCC4CC(O)CCC4(C)C3CCC12C (stereo not given) [Lithocholic Acid] + CN(C)C/C=C/C(=O)Nc1cc2c(Nc3ccc(F)c(Cl)c3)ncnc2cc1O[C@H]1CCOC1 [Afatinib] | 52.6 |
| CC(C)Nc1cc(-c2c[nH]c(C(=O)NC(CO)c3cccc(Cl)c3)c2)c(Cl)cn1 (stereo not given) + CN(C)C/C=C/C(=O)Nc1cc2c(Nc3ccc(F)c(Cl)c3)ncnc2cc1O[C@H]1CCOC1 [Afatinib] | 50.5 |
| CC(C)CC(NC(=O)C(NC(=O)c1cccc(-c2ccccc2)n1)C(C)O)B(O)O (stereo not given) + CN(C)C/C=C/C(=O)Nc1cc2c(Nc3ccc(F)c(Cl)c3)ncnc2cc1O[C@H]1CCOC1 [Afatinib] | 18.9 |
| CN1CCN(c2ccc(C(=O)/N=c3\[nH][nH]c4ccc(Cc5cc(F)cc(F)c5)cc34)c(NC3CCOCC3)c2)CC1 [Entrectinib] + CN(C)C/C=C/C(=O)Nc1cc2c(Nc3ccc(F)c(Cl)c3)ncnc2cc1O[C@H]1CCOC1 [Afatinib] | 54.3 |
| Nc1ncn(C2OC(CO)C(O)C2O)c(=O)n1 (stereo not given) [5-Azacytidine] + CN(C)C/C=C/C(=O)Nc1cc2c(Nc3ccc(F)c(Cl)c3)ncnc2cc1O[C@H]1CCOC1 [Afatinib] | 58.5 |
| CC(C)c1nc(N(C)S(C)(=O)=O)nc(-c2ccc(F)cc2)c1C=CC(O)CC(O)CC(=O)[O-].CC(C)c1nc(N(C)S(C)(=O)=O)nc(-c2ccc(F)cc2)c1C=CC(O)CC(O)CC(=O)[O-].[Ca+2] (stereo not given) [Rosuvastatin Calcium] + CN(C)C/C=C/C(=O)Nc1cc2c(Nc3ccc(F)c(Cl)c3)ncnc2cc1O[C@H]1CCOC1 [Afatinib] | 55.2 |
| COc1ccc(CN2CCN(C(c3ccc(F)cc3)c3ccc(F)cc3)CC2)c(OC)c1OC.Cl.Cl [Lomerizine HCl] + CN(C)C/C=C/C(=O)Nc1cc2c(Nc3ccc(F)c(Cl)c3)ncnc2cc1O[C@H]1CCOC1 [Afatinib] | 68.9 |
| COc1cc2nccc(Oc3ccc(NC(=O)C4(C(=O)Nc5ccc(F)cc5)CC4)cc3)c2cc1OC.O=C(O)CC(O)C(=O)O [Cabozantinib malate (XL184)] + CN(C)C/C=C/C(=O)Nc1cc2c(Nc3ccc(F)c(Cl)c3)ncnc2cc1O[C@H]1CCOC1 [Afatinib] | 64.7 |
| CC(C)(C)c1ccc(C(=O)CCCN2CCC(OC(c3ccccc3)c3ccccc3)CC2)cc1 [Ebastine] + CN(C)C/C=C/C(=O)Nc1cc2c(Nc3ccc(F)c(Cl)c3)ncnc2cc1O[C@H]1CCOC1 [Afatinib] | 70.1 |
| COc1ccc2cc1Oc1ccc(cc1)CC1c3c(cc4c(c3Oc3cc5c(cc3OC)CCN(C)C5C2)OCO4)CCN1C (stereo not given) [Cepharanthine] + CN(C)C/C=C/C(=O)Nc1cc2c(Nc3ccc(F)c(Cl)c3)ncnc2cc1O[C@H]1CCOC1 [Afatinib] | 40.1 |
| CCOC(=O)C1=C(COCCN)NC(C)=C(C(=O)OC)C1c1ccccc1Cl.O=S(=O)(O)c1ccccc1 (stereo not given) [Amlodipine Besylate] + CN(C)C/C=C/C(=O)Nc1cc2c(Nc3ccc(F)c(Cl)c3)ncnc2cc1O[C@H]1CCOC1 [Afatinib] | 83.6 |
| Clc1ccc(C(Cn2ccnc2)OCc2ccc(Sc3ccccc3)cc2)c(Cl)c1.O=[N+]([O-])O (stereo not given) [Fenticonazole Nitrate] + CN(C)C/C=C/C(=O)Nc1cc2c(Nc3ccc(F)c(Cl)c3)ncnc2cc1O[C@H]1CCOC1 [Afatinib] | 59.9 |
| CO[C@@]12[C@H](COC(N)=O)C3=C(C(=O)C(C)=C(N)C3=O)N1C[C@@H]1N[C@@H]12 [Mitomycin C] + CN(C)C/C=C/C(=O)Nc1cc2c(Nc3ccc(F)c(Cl)c3)ncnc2cc1O[C@H]1CCOC1 [Afatinib] | 58.4 |
| CCCCc1oc2ccc(NS(C)(=O)=O)cc2c1C(=O)c1ccc(OCCCN(CCCC)CCCC)cc1 [Dronedarone] + CN(C)C/C=C/C(=O)Nc1cc2c(Nc3ccc(F)c(Cl)c3)ncnc2cc1O[C@H]1CCOC1 [Afatinib] | 57.7 |
| N.N.O=C([O-])C1(C(=O)[O-])CCC1.[Pt+2] [Carboplatin] + CN(C)C/C=C/C(=O)Nc1cc2c(Nc3ccc(F)c(Cl)c3)ncnc2cc1O[C@H]1CCOC1 [Afatinib] | 68.6 |
| CC(C)(C)c1ccc(C(O)CCCN2CCC(C(O)(c3ccccc3)c3ccccc3)CC2)cc1 (stereo not given) [Terfenadine] + CN(C)C/C=C/C(=O)Nc1cc2c(Nc3ccc(F)c(Cl)c3)ncnc2cc1O[C@H]1CCOC1 [Afatinib] | 59.1 |
| CCCCCCCCCCCCCCCCOP(=O)([O-])OCC[N+](C)(C)C [Miltefosine] + CN(C)C/C=C/C(=O)Nc1cc2c(Nc3ccc(F)c(Cl)c3)ncnc2cc1O[C@H]1CCOC1 [Afatinib] | 69.5 |
| COc1cc(Nc2ncc(F)c(Nc3ccc4c(n3)N(COP(=O)(O)O)C(=O)C(C)(C)O4)n2)cc(OC)c1OC [Fostamatinib (R788)] + CN(C)C/C=C/C(=O)Nc1cc2c(Nc3ccc(F)c(Cl)c3)ncnc2cc1O[C@H]1CCOC1 [Afatinib] | 74.9 |
| CC1(COc2ccc3c(c2)ncn3-c2ccc3cccc(N4CCC(N)CC4)c3n2)COC1 + CN(C)C/C=C/C(=O)Nc1cc2c(Nc3ccc(F)c(Cl)c3)ncnc2cc1O[C@H]1CCOC1 [Afatinib] | 108 |
| CCOc1cc2ncc(C#N)c(Nc3ccc(F)c(Cl)c3)c2cc1NC(=O)C=CCN(C)C [Pelitinib (EKB-569)] + CN(C)C/C=C/C(=O)Nc1cc2c(Nc3ccc(F)c(Cl)c3)ncnc2cc1O[C@H]1CCOC1 [Afatinib] | 28.6 |

| SMILES | cell viability of combination |
| --- | --- |
| Clc1ccc(CSC(Cn2ccnc2)c2ccc(Cl)cc2Cl)cc1.O=[N+]([O-])O (stereo not given) [Sulconazole Nitrate] + CN(C)C/C=C/C(=O)Nc1cc2c(Nc3ccc(F)c(Cl)c3)ncnc2cc1O[C@H]1CCOC1 [Afatinib] | 74.1 |
| Cc1nc(Nc2ncc(C(=O)Nc3c(C)cccc3Cl)s2)cc(N2CCN(CCO)CC2)n1 + CN(C)C/C=C/C(=O)Nc1cc2c(Nc3ccc(F)c(Cl)c3)ncnc2cc1O[C@H]1CCOC1 [Afatinib] | 27.6 |
| CO[C@H]1/C=C/O[C@@]2(C)Oc3c(C)c(O)c4c(O)c(c(/C=N/N5CCN(C6CCCC6)CC5)c(O)c4c3C2=O)NC(=O)/C(C)=C\C=C\[C@H](C)[C@H](O)[C@@H](C)[C@@H](O)[C@@H](C)[C@H](OC(C)=O)[C@@H]1C [Rifapentine] + CN(C)C/C=C/C(=O)Nc1cc2c(Nc3ccc(F)c(Cl)c3)ncnc2cc1O[C@H]1CCOC1 [Afatinib] | 72.2 |
| CC[C@@H]1/C=C(\C)C[C@H](C)C[C@H](OC)[C@H]2O[C@@](O)(C(=O)C(=O)N3CCCC[C@H]3C(=O)O[C@H](/C(C)=C/[C@@H]3CC[C@H](Cl)[C@H](OC)C3)[C@H](C)[C@@H](O)CC1=O)[C@H](C)C[C@@H]2OC [Pimecrolimus] + CN(C)C/C=C/C(=O)Nc1cc2c(Nc3ccc(F)c(Cl)c3)ncnc2cc1O[C@H]1CCOC1 [Afatinib] | 70.7 |
| Cl.Cl.O=C1c2c(O)ccc(O)c2C(=O)c2c(NCCNCCO)ccc(NCCNCCO)c21 [Mitoxantrone HCl] + CN(C)C/C=C/C(=O)Nc1cc2c(Nc3ccc(F)c(Cl)c3)ncnc2cc1O[C@H]1CCOC1 [Afatinib] | 32.2 |
| CC(Oc1cc(-c2cnn(C3CCNCC3)c2)cnc1N)c1c(Cl)ccc(F)c1Cl [(R)-Crizotinib] + CN(C)C/C=C/C(=O)Nc1cc2c(Nc3ccc(F)c(Cl)c3)ncnc2cc1O[C@H]1CCOC1 [Afatinib] | 48.3 |
| COc1ccc2c(O[C@H]3CC4C(=O)N(C)CCCC/C=C\[C@H]5C[C@@]5(C(=O)NS(=O)(=O)C5CC5)NC(=O)[C@@H]4C3)cc(-c3nc(C(C)C)cs3)nc2c1C (stereo not given in full) [Simeprevir] + CN(C)C/C=C/C(=O)Nc1cc2c(Nc3ccc(F)c(Cl)c3)ncnc2cc1O[C@H]1CCOC1 [Afatinib] | 64.5 |
| CCCCCCCCc1ccc(CCC(N)(CO)CO)cc1.Cl [Fingolimod (FTY720)] + CN(C)C/C=C/C(=O)Nc1cc2c(Nc3ccc(F)c(Cl)c3)ncnc2cc1O[C@H]1CCOC1 [Afatinib] | 69.9 |
| CNC(=O)c1cc(Oc2ccc(NC(=O)Nc3ccc(Cl)c(C(F)(F)F)c3)cc2)ccn1.Cc1ccc(S(=O)(=O)O)cc1 [Sorafenib Tosylate] + CN(C)C/C=C/C(=O)Nc1cc2c(Nc3ccc(F)c(Cl)c3)ncnc2cc1O[C@H]1CCOC1 [Afatinib] | 42.3 |
| CC(NCCCc1cccc(C(F)(F)F)c1)c1cccc2ccccc12.Cl (stereo not given) [Cinacalcet HCl] + CN(C)C/C=C/C(=O)Nc1cc2c(Nc3ccc(F)c(Cl)c3)ncnc2cc1O[C@H]1CCOC1 [Afatinib] | 67.7 |
| CCc1cnn2c(NCc3ccc[n+]([O-])c3)cc(N3CCCCC3CCO)nc12 (stereo not given) + CN(C)C/C=C/C(=O)Nc1cc2c(Nc3ccc(F)c(Cl)c3)ncnc2cc1O[C@H]1CCOC1 [Afatinib] | 21.4 |
| CN1CCN(CCOc2cc(OC3CCOCC3)c3c(Nc4c(Cl)ccc5c4OCO5)ncnc3c2)CC1 [Saracatinib (AZD0530)] + CN(C)C/C=C/C(=O)Nc1cc2c(Nc3ccc(F)c(Cl)c3)ncnc2cc1O[C@H]1CCOC1 [Afatinib] | 37.9 |
| COc1cccc2c1C(=O)c1c(O)c3c(c(O)c1C2=O)CC(O)(C(=O)CO)CC3OC1CC(N)C(O)C(C)O1.Cl (stereo not given) [Doxorubicin (Adriamycin) HCl] + CN(C)C/C=C/C(=O)Nc1cc2c(Nc3ccc(F)c(Cl)c3)ncnc2cc1O[C@H]1CCOC1 [Afatinib] | 40.9 |
| C=C1C(=CC=C2CCCC3(C)C2CCC3C(C)C=CC(C)C(C)C)CC(O)CC1O (stereo not given) [Doxercalciferol] + CN(C)C/C=C/C(=O)Nc1cc2c(Nc3ccc(F)c(Cl)c3)ncnc2cc1O[C@H]1CCOC1 [Afatinib] | 47.6 |
| C=CC(=O)Nc1cc(Nc2nccc(-c3cn(C)c4ccccc34)n2)c(OC)cc1N(C)CCN(C)C + CN(C)C/C=C/C(=O)Nc1cc2c(Nc3ccc(F)c(Cl)c3)ncnc2cc1O[C@H]1CCOC1 [Afatinib] | 50.2 |
| CC(C)N=c1cc2n(-c3ccc(Cl)cc3)c3ccccc3nc-2cc1Nc1ccc(Cl)cc1 [Clofazimine] + CN(C)C/C=C/C(=O)Nc1cc2c(Nc3ccc(F)c(Cl)c3)ncnc2cc1O[C@H]1CCOC1 [Afatinib] | 69.6 |
| CC(C)(C)NC(=O)C1CC2CCCCC2CN1CC(O)C(Cc1ccccc1)NC(=O)C(CC(N)=O)NC(=O)c1ccc2ccccc2n1.CS(=O)(=O)O (stereo not given) [Saquinavir mesylate] + CN(C)C/C=C/C(=O)Nc1cc2c(Nc3ccc(F)c(Cl)c3)ncnc2cc1O[C@H]1CCOC1 [Afatinib] | 61.1 |
| CN(C(=O)CN(CCO)CC(=O)N(C)C(C)(C)Cc1ccccc1)C(C)(C)Cc1ccccc1 [Oxethazaine] + CN(C)C/C=C/C(=O)Nc1cc2c(Nc3ccc(F)c(Cl)c3)ncnc2cc1O[C@H]1CCOC1 [Afatinib] | 62.9 |
| CC(C)c1nc(CN(C)C(=O)NC(C(=O)NC(Cc2ccccc2)CC(O)C(Cc2ccccc2)NC(=O)OCc2cncs2)C(C)C)cs1 (stereo not given) [Ritonavir] + CN(C)C/C=C/C(=O)Nc1cc2c(Nc3ccc(F)c(Cl)c3)ncnc2cc1O[C@H]1CCOC1 [Afatinib] | 62.5 |
| CC(=O)c1cc2c(o1)C(=O)c1ccccc1C2=O [Napabucasin] + CN(C)C/C=C/C(=O)Nc1cc2c(Nc3ccc(F)c(Cl)c3)ncnc2cc1O[C@H]1CCOC1 [Afatinib] | 17.4 |
